This is a sample that favours compounds with a hit; in the whole collection about 27% have one here.
CYP2C9 inh: human CYP2C9 inhibition; P11712; CYP2C9 Supersomes, luciferin-H conversion, luminescence; inhibition, % at 5 µM; 96,000 compounds, 20% hits; AID 777;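 active means blocking of liver enzyme CYP2C9 beyond about 50% at 5 µM, limit read from the data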
Target sequence (P11712 whole entry, looked up): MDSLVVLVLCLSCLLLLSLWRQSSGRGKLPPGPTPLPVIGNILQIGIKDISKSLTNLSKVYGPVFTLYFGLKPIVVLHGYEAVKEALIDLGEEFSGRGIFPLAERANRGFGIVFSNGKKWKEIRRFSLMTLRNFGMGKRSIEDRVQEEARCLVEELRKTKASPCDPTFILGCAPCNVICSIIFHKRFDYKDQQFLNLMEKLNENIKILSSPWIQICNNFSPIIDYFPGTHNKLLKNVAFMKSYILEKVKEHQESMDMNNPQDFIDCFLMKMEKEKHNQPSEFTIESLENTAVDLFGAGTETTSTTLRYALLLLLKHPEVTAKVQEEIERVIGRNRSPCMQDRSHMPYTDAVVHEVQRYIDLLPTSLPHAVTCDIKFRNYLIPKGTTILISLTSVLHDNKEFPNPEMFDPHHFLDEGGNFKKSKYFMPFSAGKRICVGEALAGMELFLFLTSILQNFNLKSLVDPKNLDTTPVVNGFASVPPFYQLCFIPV
sEH act: activators of human soluble epoxide hydrolase; 91,000 compounds, 0.04% hits; purified human sEH enzymatic activity, activator screen; activation, % at 2 µM; P34913; in the data active means activation above about 37%
sEH inh: inhibitors of human soluble epoxide hydrolase | P34913 | recombinant human sEH enzymatic activity assay | inhibition, % at 2 µM | 91,000 compounds, 0.34% hits; in the data active means inhibition above about 80%
CYP2C19 inhib: blocks human cytochrome P450 2C19 | P33261 | CYP2C19 Supersomes, luciferin-H EGE luminescence, 30 min | inhibition, % at 5 µM | 96,000 compounds, 21% hits;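 active means CYP2C19 inhibition above a set limit at 5 µM in the primary screen, cut at about 50% in these data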
CYP2C19 activ: cytochrome P450 2C19 (human) activation; P33261; recombinant CYP2C19, luciferin-H EGE luminescence; active compounds read high; 0 = fully inhibited enzyme, 1 = untreated enzyme; activation factor at 5 µM; 96,000 tested, under 10 active;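 active means activation factor of at least 2 at 5 µM in the primary screen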
CYP2C9 activ: increases human cytochrome P450 2C9 activity; P11712; recombinant CYP2C9, luciferin-H conversion, luminescence; active compounds read high; factor 1 = untreated enzyme, 0 = blocked; activation factor at 5 µM; 96,000 compounds, 1.4% hits; AID 1024;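 active means activation factor of 2 or more for CYP2C9 at a 5 µM dose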
Large screens that a line does not name were inactive.

CC(=O)c1ccc(NC(=O)CN2C(=O)COc3ccc(Cl)cc32)cc1	CYP2C19 inhib 75.3
CCn1ccc(C(=O)Oc2ccc(Cl)cc2)n1	none
Cc1ccccc1CSc1nc2c(c(=O)[nH]1)CCCC2	CYP2C9 inh 60
Cc1ccc(CNC(=O)C(C)OC(=O)c2ccco2)cc1 (configuration not stated)	CYP2C9 inh 55, CYP2C19 inhib 72 (no result: sEH act, sEH inh)
Cc1cccc(N(Cc2ccccc2F)S(C)(=O)=O)c1	CYP2C19 inhib 52 (no result: sEH act, sEH inh)
O=C(COC(=O)c1cc(S(=O)(=O)N2CCOCC2)ccc1O)NCC1CCCO1 (configuration not stated)	none
Cc1ccccc1C(=O)NC1CC(C)(C)NC(C)(C)C1	none (no result: CYP2C9 inh, CYP2C19 inhib, CYP2C19 activ, CYP2C9 activ)
CN(c1ccccc1C(N)=O)S(=O)(=O)c1ccccc1	none (no result: CYP2C9 inh, CYP2C19 inhib, CYP2C19 activ, CYP2C9 activ)
CCN1C(=O)C(C)S/C1=N\S(=O)(=O)c1ccc(Cl)s1 (configuration not stated)	CYP2C19 inhib 70
Cc1[nH]c(=S)n(CC2CCCO2)c1C (configuration not stated)	none (no result: CYP2C9 inh, CYP2C19 inhib, CYP2C19 activ, CYP2C9 activ)
CCCC(=O)Nc1nc(C)c(-c2csc(Nc3ccc(Cl)cc3)n2)s1	CYP2C19 inhib 53.5
Cc1ccc2ncccc2c1NS(=O)(=O)c1ccccc1	CYP2C19 inhib 57.2
COC(=O)c1ccc(C(C(=O)NCc2ccccc2)N(Cc2ccco2)C(=O)c2cnccn2)cc1 (configuration not stated)	none
CC1(C)NC(=O)N(CC(O)CN2CCOCC2)C1=O (configuration not stated)	CYP2C19 inhib 56.0
COc1cccc(N(C(=O)Cn2nnc(-c3ccc(C)cc3)n2)C(C(=O)NC(C)(C)C)c2c[nH]c3ccccc23)c1 (configuration not stated)	CYP2C9 inh 87.6
COc1ccc(C(c2sc3nc(C)nn3c2O)N2CCC3(CC2)OCCO3)cc1 (configuration not stated)	none
O=C(NCCCN1CCCC1=O)c1cccc(C(F)(F)F)c1	CYP2C9 inh 77
CCOC(=O)c1ccccc1NS(=O)(=O)c1ccc(S(=O)(=O)N2CCCC2)cc1	CYP2C9 inh 91, CYP2C19 inhib 97 (no result: sEH act, sEH inh)
O=C1c2ccccc2C(=O)N1CCn1c(=O)oc2ccccc21	none
COC(=O)c1ccccc1S(=O)(=O)N1CCC(c2nc3ccccc3o2)CC1	CYP2C9 inh 81.1, CYP2C19 inhib 87.1
CCOC(=O)C(C)Sc1cc(CS(=O)(=O)c2ccccc2)nc(-c2ccccc2)n1 (configuration not stated)	CYP2C9 inh 95.8, CYP2C19 inhib 77.0
Cc1ccc(Oc2ccccc2/C=C/C(=O)O)cc1	none (no result: sEH act, sEH inh)
O=[N+]([O-])c1cccnc1N1CCC(c2cc(-c3ccc(Cl)cc3)n[nH]2)CC1	none
Cc1ccsc1C(=O)NNC(=S)NCC(C)C	CYP2C19 inhib 91
CC1(C)Oc2ccc3ccc(=O)oc3c2/C(=C/NC2CCCCC2)C1=O	none (no result: CYP2C9 inh, CYP2C19 inhib, CYP2C19 activ, CYP2C9 activ)
CCOC(=O)c1nn(-c2ccccc2)c(C#N)c1NC(=O)c1nn(CC)cc1Br	CYP2C9 inh 72
CCOC(=O)c1c(NC(=O)CSc2nnc(CNc3ccc(F)cc3)o2)sc(C(C)=O)c1C	CYP2C9 inh 94, CYP2C19 inhib 89
COc1ccc(NC(C)=O)cc1NC(=O)CN1CCN(CC(=O)Nc2ccc(Cl)cc2)CC1	CYP2C19 inhib 67.0
CCCCC(=O)Nc1ccc(NC(=O)c2cccnc2)cn1	none
CCCCN(CCCC)C(=S)N/N=C/c1c(C)[nH]n(-c2ccccc2)c1=O	none
COc1ccccc1C(=O)OCCN1CCOCC1	none
CC(C)(C)OC(=O)NCCc1nnc(SCc2ccccc2Cl)o1	CYP2C9 inh 77, CYP2C19 inhib 82
COCC(=O)N(CCc1ccc(OC)c(OC)c1)Cc1nc2ccccc2c(=O)[nH]1	CYP2C19 inhib 57.5
N#CCCNC(=O)CCN1CCCCC1	none
COC(=O)CSc1ncnc2c1cnn2Cc1ccccc1	CYP2C19 inhib 68
Cc1cc(NC(=O)CN2CCN(S(=O)(=O)c3ccc4ccccc4c3)CC2)no1	none
S=c1[nH]nc(-c2ccccc2)n1C1C=CCCC1 (configuration not stated)	CYP2C19 inhib 68.2 (no result: sEH act, sEH inh)
COc1ccc(Cl)cc1C(=O)NC(=S)Nc1cc(-c2nc3ccccc3[nH]2)ccc1C	none (no result: CYP2C9 inh, CYP2C19 inhib, CYP2C19 activ, CYP2C9 activ)
O=C1CN(C(=O)CSc2nncn2-c2ccccc2)c2ccccc2N1	none
Cc1ccc(Nc2nc(-c3sc(NC(=O)c4ccco4)nc3C)cs2)cc1	none
O=C(c1ccc2c(c1)OCO2)N1CCN(c2ccccc2F)CC1	CYP2C9 inh 53, CYP2C19 inhib 83
O=C(c1ccc2c(c1)OCO2)N1CCCC(c2ccccc2)C1 (configuration not stated)	CYP2C19 inhib 87
O=C(NCc1ccco1)C(c1ccco1)N(CCc1ccccc1)C(=O)Cn1nnc2ccccc21 (configuration not stated)	none
CCOC(=O)C(NCc1ccccc1OC)(NC(C)=O)C(F)(F)F (configuration not stated)	none
COc1ccccc1C(=O)NCCn1ccc2ccccc21	CYP2C19 inhib 88.3
N#CC1=C(N)NC(SCc2ccc(Cl)cc2)=C(C#N)C12CCCCC2	CYP2C9 inh 100.1, CYP2C19 inhib 100.0
Nc1ccc(N2CCN(C(=O)c3ccco3)CC2)cc1	none
CC(C)c1[nH]nc2c1C(c1cccc(OC(=O)N3CCOCC3)c1)C(C#N)=C(N)O2 (configuration not stated)	none
CC(C)n1c(NCCc2ccccc2)nc2c1c(=O)n(C)c(=O)n2C	none (no result: CYP2C9 inh, CYP2C19 inhib, CYP2C19 activ, CYP2C9 activ)
Cc1cc(C)cc(NC(=S)N2CCC(c3nc4ccccc4s3)CC2)c1	none
Cc1ccc(-c2onc3ccc(C=O)cc23)cc1	none
Cc1ccccc1NC(=O)CN1C(=O)COc2ccc(Cl)cc21	CYP2C9 inh 55.4, CYP2C19 inhib 97.1
Cc1ccc(NC2=NC(c3ccco3)n3c(nc(C)cc3=O)N2)c(C)c1 (configuration not stated)	none (no result: sEH act, sEH inh)
Cc1cccc(C(=O)NNC(=O)c2ccc(Cl)cc2)c1O	CYP2C19 inhib 50.3, CYP2C9 activ 2.9
CCN(CC)S(=O)(=O)c1ccc(Cl)c(C(=O)NCC2CCCO2)c1 (configuration not stated)	none
O=C(Nc1ccnc(-c2cccnc2)n1)c1cccc(Cl)c1Cl	CYP2C19 inhib 51
CCC(=O)Nc1cc(C)c(NC(=O)c2ccco2)cn1	none
CCOC(=O)N1CCN(C(=O)C2CCCCC2)CC1	none
CCCN1C(=O)C(O)(CC(=O)c2cccc(OC)c2)c2ccccc21 (configuration not stated)	CYP2C19 inhib 87.1
CCCn1c(SCC(=O)c2cc(C)ccc2C)n[nH]c1=O	none
Cc1ccc(CNC(=O)C2CC(c3ccccc3[N+](=O)[O-])=NO2)cc1 (configuration not stated)	none
CCN(CC(=O)Nc1c(C(=O)OC)[nH]c2ccc(Cl)cc12)c1ccc2c(c1)OCO2	CYP2C9 inh 96.9, CYP2C19 inhib 88.0
COc1ccc(N2CCN(CCCNS(=O)(=O)c3c(C)noc3/C=C/N(C)C)CC2)cc1	CYP2C9 inh 62
CCOC(=O)c1nnn(-c2ccccc2)c1C	none (no result: CYP2C9 inh, CYP2C19 inhib, CYP2C19 activ, CYP2C9 activ)
CSc1ncccc1C(=O)OCc1ccc(COC(=O)c2cccnc2SC)cc1	none

Bioassay records deposited in PubChem by several laboratories.
